Source: PubChem BioAssay (NCI)
The panel holds about 83,000 compounds, 20% with a hit somewhere; the sample as a whole holds those more often.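 96-well plates, one dose, 48 hours. Percent growth reported; active if below 10.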 Unmarked numbers belong to inactive results. Activity calls are given as the source filed them.

Columns and labels:
Assay in all cases: NCI-60 one-dose screen, 48 h (100 = growth as untreated, 0 = no growth, -100 = all killed)
Settings in all cases: 10 µM unless noted
NCI-H23 lung = tested on: NCI-H23 lung
NCI-H226 lung = tested on: NCI-H226 lung
NCI-H322M lung = tested on: NCI-H322M lung
HOP-62 NSCLC = tested on: HOP-62 NSCLC
NCI-H460 lung = tested on: NCI-H460 lung
HOP-92 NSCLC = tested on: HOP-92 NSCLC
NCI-H522 lung = tested on: NCI-H522 lung
A549/ATCC NSCLC = tested on: A549/ATCC NSCLC
786-0 renal = tested on: 786-0 renal
COLO 205 colon = tested on: COLO 205 colon

| SMILES | growth (NCI-H23 lung) | growth (NCI-H226 lung) | growth (NCI-H322M lung) | growth (HOP-62 NSCLC) | growth (NCI-H460 lung) | growth (HOP-92 NSCLC) | growth (NCI-H522 lung) | growth (A549/ATCC NSCLC) | growth (786-0 renal) | growth (COLO 205 colon) [%] |
| --- | --- | --- | --- | --- | --- | --- | --- | --- | --- | --- |
| COc1c(-c2cc(-c3ccc(C)o3)[nH]c(=O)n2)c(O)cc2occc12 | 68.8% | 67.3% | 90.7% | 52.1% | 44.4% | 67.3% | 36.1% | 47.1% | 93.9% | – |
| O=[N+]([O-])c1cc(F)c2cccnc2c1O | 87.8% | 102% | 100% | 97.1% | 92.1% | 104% | 60.8% | 105% | 102% | – |
| CC(C)CC(NC(=O)OCC1c2ccccc2-c2ccccc21)C(=O)O (centres undefined) | 101% | 102% | 101% | 103% | 115% | 96.2% | 96.6% | 95.1% | 98% | – |
| O=c1[nH]c2cc(Cl)c(Cl)cc2o1 | 108% | 90.5% | 109% | 96.8% | 109% | 101% | 103% | 114% | 97.1% | – |
| O=C(CI)NCCNc1cccc2c(S(=O)(=O)O)cccc12 | 95.1% | 103% | 98% | 107% | 105% | 102% | 107% | 110% | 101% | – |
| CC(=O)O[C@H]1[C@H](CC#CC#CC[C@@H]2C[C@]3(C)[C@H]4CC=C5[C@H]6[C@@H](C)[C@H](C)CC[C@]6(C(=O)NCCN(CCN)CCN)CC[C@@]5(C)[C@]4(C)CC[C@H]3C(C)(C)[C@H]2OC(C)=O)C[C@]2(C)[C@H]3CC=C4[C@H]5[C@@H](C)[C@H](C)CC[C@]5(C(=O)NCCN(CCN)CCN)CC[C@@]4(C)[C@]3(C)CC[C@H]2C1(C)C | 11.9% | 69.5% | 63.3% | 87.1% | 80.5% | 48.6% | 15.2% | 43% | 82.8% | – |
| CC(=O)O[C@H]1[C@H](CC#CC#CC[C@@H]2C[C@]3(C)[C@H]4CC=C5[C@H]6[C@@H](C)[C@H](C)CC[C@]6(C(=O)NCCCCCCCCN)CC[C@@]5(C)[C@]4(C)CC[C@H]3C(C)(C)[C@H]2OC(C)=O)C[C@]2(C)[C@H]3CC=C4[C@H]5[C@@H](C)[C@H](C)CC[C@]5(C(=O)NCCCCCCCCN)CC[C@@]4(C)[C@]3(C)CC[C@H]2C1(C)C | 99.1% | -83.5% (active) | 106% | 96.7% | 103% | 92.3% | 106% | 102% | 103% | – |
| COc1ccc(-c2nc(-c3cc(OC)cc(OC)c3)[nH]c2-c2ccc(OC)cc2)cc1 | 39.1% | 48.7% | 60.6% | 91.8% | 48% | 23.7% | 20.9% | 46.7% | 63.8% | – |
| COc1ccc(-c2nnc(SCC(=O)Nc3ccc(C(=O)/C=C/c4ccc(Cl)cc4)cc3)n2-c2ccccc2)cc1 | 91.1% | 103% | 118% | 100% | 106% | 105% | 84% | 88.5% | 97.4% | – |
| N=c1n(Cc2ccccc2)c(N)cc(=O)n1Cc1ccccc1 | 12.7% | 5.6% (active) | 26.5% | 26.7% | -25% (active) | 99.5% | 10.1% | -47.2% (active) | 19.2% | – |
| CNCc1ccccc1CN(CC(=O)Nc1ccc2c(c1)CC1(C2)C(=O)Nc2ncccc21)C(=O)C(C)(C)C (centres undefined) | 103% | 95% | 100% | 102% | 106% | 104% | 93.5% | 103% | 107% | – |
| Cc1cc(C)c2c(n1)sc1c(Nc3ccc(Cl)cc3Cl)ncnc12 | 19% | 36.2% | 43.9% | 2.53% (active) | 9.44% (active) | 36.2% | 30.5% | 26.2% | 10.9% | – |
| CC(C)(C)CC(C)(C)NCc1cc(C(C)(C)C)cc(CNC(C)(C)CC(C)(C)C)c1O | 38.7% | 72.7% | 83.3% | 69.4% | 50.8% | -1.38% (active) | 8.73% (active) | 67.6% | 71.1% | – |
| O=Cc1ccc2nc(C(Cl)(Cl)Cl)ccc2c1 | 92.4% | 97% | 91.9% | 104% | 94.7% | 91.8% | 94.4% | 108% | 99% | – |
| CCN(CC)CCCC(C)Nc1cnc(C(=O)Nc2cc(C)cc3cccnc23)cn1 (centres undefined) | 96.3% | 60.4% | 84.2% | 91.2% | 79.5% | 51.4% | 96.8% | 72.8% | 88.2% | 37 |
| CC1=C(C(=O)Nc2ccc(F)cc2)C(c2ccc(C)cc2)C2=C(CC(C)(C)CC2=O)N1 (centres undefined) | 93.4% | 89.8% | 103% | 91.5% | 90.8% | 68.4% | 91.2% | 92.4% | 97.2% | – |
| Nc1ncnc2c1N=C(c1ccc(F)cc1)CC(c1sc(Cl)nc1Cl)N2 (centres undefined) | 92.9% | 90.1% | 106% | 105% | 101% | 71% | 88.7% | 92.4% | 92.6% | – |
| CCCCCCCCCCC(C(O)c1ccccc1)N1CCCCC1 (centres undefined) | 49.6% | 33.6% | 45.8% | -75.3% (active) | -74.5% (active) | -14.8% (active) | 18% | 47.3% | 29% | – |
| N=C(N)c1ccc(-c2ccc(-c3cc(Cl)cc(Cl)c3)o2)nc1 | 3.49% (active) | 99.5% | -30.9% (active) | -72.7% (active) | -78.8% (active) | 73.3% | -67.4% (active) | -68.8% (active) | -64.9% (active) | – |
| NC(N)=N/N=C/c1ccccc1 | 102% | 97.8% | 91.2% | 101% | 103% | 95.8% | 85.6% | 97.4% | 103% | – |
| CCOC(=O)c1sc2nc(-c3cc4ccccc4o3)cc(-c3ccc(Cl)cc3)c2c1N | 98.9% | 89.2% | 112% | 107% | 110% | 71.1% | 88.6% | 123% | 118% | – |
| N[C@@H](CO)C(=O)O | 91% | 97.7% | 103% | 105% | 107% | 89.8% | 107% | 102% | 95.1% | – |
| N#Cc1c(NN)n(C2OC(CO)C(O)C2O)c2ncnc(N)c12 (centres undefined) | 2.93% (active) | 25.7% | -19.8% (active) | -0.156% (active) | -13.4% (active) | -18.9% (active) | -57% (active) | 6.43% (active) | 26.1% | – |
| Cc1cc(C)cc(CCCCCCCCCCCCCCCCCC(=O)O)c1 | 104% | 111% | 110% | 107% | 113% | 116% | 92% | 96.6% | 99.5% | – |
| COc1cc2c(cc1OCCCOc1cc3c(cc1OC)C(=O)N1CCC[C@H]1C=N3)C=CC(C)(C)O2 | 107% | 82.7% | 133% | 101% | 108% | 66.3% | 83.7% | 99.3% | 102% | – |
| CCc1ccc2c(c1)N(CCO)C1=C(C(=O)OC1)C2c1cccc(Cl)c1 (centres undefined) | 38.8% | 32.4% | 39.4% | 31.7% | 10.8% | 93.4% | -22% (active) | 26.6% | 32.8% | – |
| c1ccc(-c2[nH]c3ccccc3c2-c2ccccc2)cc1 | 82% | 91.4% | 82.2% | 90% | 82.5% | 8.71% (active) | 91.8% | 84.5% | 83.9% | 107 |
| N#Cc1nc(-c2ccc(Cl)cc2)cc(-c2ccc(Nc3nc(N4CCCCC4)nc(N4CCCCC4)n3)cc2)c1N | 92.1% | 71.2% | 109% | 94.8% | 104% | 101% | 96.9% | 106% | 103% | – |
